The text below walks through data of PubChem BioAssay (EPA / NIEHS).

One may read the AC50 as the concentration giving half of the maximal activity seen.

Results filed as inconclusive are left out. The source made the active and inactive calls. The calls were made as follows: active = hit-call score of the fitted dose curve at least 0.9, where 1 is the maximum; inconclusive = response in the unintended direction; inactive = score below 0.9.

For experiment [1], the target named is human SRC Proto-Oncogene, Non-receptor Tyrosine Kinase (SRC), SRC (gene 6714) (UniProt P12931). As to the kind of experiment: NVS_ENZ_hSRC: NovaScreen (NVS) Enzymatic Assay for human SRC Proto-Oncogene, Non-receptor Tyrosine Kinase (SRC) (AID 2283223). Summed up:
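Cell-free kinase activity assay with fluorescent substrate, product separated by electrophoretic mobility shift, read 1 h after dosing. Duplicate single point at 25 uM, then concentration-response up to 50 uM; loss of signal versus DMSO.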

For experiment [2], the target named is human Protein Tyrosine Phosphatase Receptor Type F (PTPRF), PTPRF (gene 5792) (UniProt P10586). As to the kind of experiment: NVS_ENZ_hPTPRF: NovaScreen (NVS) Enzymatic Assay for human Protein Tyrosine Phosphatase Receptor Type F (PTPRF) (AID 2283213). An outline of the steps: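 Cell-free fluorescence enzyme assay with recombinant protein and substrate; product separated by electrophoretic mobility shift. Read 1 h after dosing, single 25 uM duplicate screen, then concentration-response up to 50 uM; loss of signal vs DMSO.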

The target in experiment [3] is human Protein Tyrosine Phosphatase Receptor Type M (PTPRM), PTPRM (gene 5797) (UniProt P28827). As to the kind of experiment: NVS_ENZ_hPTPRM: NovaScreen (NVS) Enzymatic Assay for human Protein Tyrosine Phosphatase Receptor Type M (PTPRM) (AID 2283215). Summed up:
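Cell-free recombinant PTPRM with fluorogenic substrate; product separated from substrate by electrophoretic mobility shift and read by fluorescence, 1.33 h after dosing. Primary screen single concentration (25 uM) in duplicate; actives retested in concentration series; loss of signal versus DMSO.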

Experiment [4] has as its target human Raf-1 Proto-Oncogene, serine/threonine Kinase (RAF1), RAF1 (gene 5894) (UniProt P04049). As to the kind of experiment: NVS_ENZ_hRAF1: NovaScreen (NVS) Enzymatic Assay for human Raf-1 Proto-Oncogene, serine/threonine Kinase (RAF1) (AID 2283216). Summed up:
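Cell-free recombinant kinase with specific fluorescent substrate, product separated by electrophoretic mobility shift; read 1 h after dosing. Primary screen at 25 uM in duplicate; hits then run in concentration-response up to 50 uM, fitted as loss of signal versus DMSO.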

Experiment [5] deals with human Sirtuin 3 (SIRT3), SIRT3 (gene 23410) (UniProt Q9NTG7). As to the kind of experiment: NVS_ENZ_hSIRT3: NovaScreen (NVS) Enzymatic Assay for human Sirtuin 3 (SIRT3) (AID 2283222). An outline of the steps:
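Cell-free enzyme assay with recombinant protein and fluorescent substrate, product separated by electrophoretic mobility shift; read 1 hour after dosing. Screened in duplicate at 25 uM, then singleton concentration-response up to 50 uM; loss of signal versus DMSO.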

The target of experiment [6] is human Tropomyosin Receptor Kinase A (TRKA), NTRK1 (gene 4914) (UniProt P04629). As to the kind of experiment: NVS_ENZ_hTrkA: NovaScreen (NVS) Enzymatic Assay for human Tropomyosin Receptor Kinase A (TRKA) (AID 2283224). Summed up: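 Recombinant human TrkA activity read after 1 h by fluorescence with electrophoretic mobility shift separating substrate and product. Primary screen in duplicate at 25 uM; actives were rerun in concentration-response up to 50 uM. Loss of signal versus DMSO.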

The target in experiment [7] is human Vascular Endothelial Growth Factor Receptor 2 (VEGFR2), KDR (gene 3791) (UniProt P35968). As to the kind of experiment: NVS_ENZ_hVEGFR2: NovaScreen (NVS) Enzymatic Assay for human Vascular Endothelial Growth Factor Receptor 2 (VEGFR2) (AID 2283230). Summed up: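 Cell-free recombinant VEGFR2 kinase, fluorescent substrate with electrophoretic mobility-shift separation; read 1 h after dosing. Screened at 25 uM in duplicate, hits to concentration-response up to 50 uM; loss-of-signal versus DMSO.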

In experiment [8] the target is human Rho Associated Coiled-coil Containing Protein Kinase 1 (ROCK1), ROCK1 (gene 6093) (UniProt Q13464). Description: NVS_ENZ_hROCK1: NovaScreen (NVS) Enzymatic Assay for human Rho Associated Coiled-coil Containing Protein Kinase 1 (ROCK1) (AID 2283214). An outline of the steps: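 Cell-free recombinant human ROCK1 activity assay; fluorescent substrate and product separated by electrophoretic mobility shift, read 1 h after dosing. Screened in duplicate at 25 uM; loss of signal versus DMSO baseline scored as inhibition.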

Experiment [9] concerns the target human Sirtuin 1 (SIRT1), SIRT1 (gene 23411) (UniProt Q96EB6). Description: NVS_ENZ_hSIRT1: NovaScreen (NVS) Enzymatic Assay for human Sirtuin 1 (SIRT1) (AID 2283219). An outline of the steps: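 Cell-free recombinant SIRT1 with a fluorescent substrate; substrate and product separated by electrophoretic mobility shift and read by fluorescence intensity, 1 h after dosing. Primary screen at 25 uM in duplicate; hits re-run in concentration-response up to 50 uM, relative to DMSO.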

The target in experiment [10] is rat Constitutive Nitric Oxide Synthase (CNOS), Nos1 (gene 24598) (UniProt P29476). As to the kind of experiment: NVS_ENZ_rCNOS: NovaScreen (NVS) Enzymatic Assay for rat Constitutive Nitric Oxide Synthase (CNOS) (AID 2283236). An outline of the steps: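 Enzyme activity in rat brain membrane preparation, read 1 h after dosing by filter-based radiometric scintillation counting. Primary screen in duplicate at 25 uM; actives (e.g., ≥30% inhibition) then run in concentration-response up to 50 uM.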

In experiment [11] the target is human Sirtuin 2 (SIRT2), SIRT2 (gene 22933) (UniProt Q8IXJ6). As to the kind of experiment: NVS_ENZ_hSIRT2: NovaScreen (NVS) Enzymatic Assay for human Sirtuin 2 (SIRT2) (AID 2283217). Summed up: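 Cell-free recombinant human SIRT2, fluorescent substrate with product separated by electrophoretic mobility shift, 1 hr. Screened in duplicate at 25 uM; hits rerun singly in concentration-response up to 50 uM, relative to DMSO.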

For experiment [12], the target named is rat Adenylate Cyclase, Forskolin Stimulated, Adcy5 (gene 64532) (UniProt Q04400). As to the kind of experiment: NVS_ENZ_rACFSKBinding: NovaScreen (NVS) Enzymatic Assay for rat Adenylate Cyclase, Forskolin Stimulated (AID 2283232). An outline of the steps:
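Rat forebrain membrane preparation, cell-free, read 1 h after dosing by filter-based scintillation counting. Primary screen in duplicate at 25 uM; actives (e.g. ≥30% inhibition) rerun in concentration-response up to 50 uM; fit versus DMSO.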

The target of experiment [13] is rat Catechol-O-Methyl Transferase (COMT), Comt (gene 24267) (UniProt P22734). Description: NVS_ENZ_rCOMT: NovaScreen (NVS) Enzymatic Assay for rat Catechol-O-Methyl Transferase (COMT) (AID 2283235). Summed up:
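Cell-free enzyme activity with protein extracted from rat dorsal striatum, measured by HPLC with absorbance detection. Compounds screened at 25 uM in duplicate; actives then run in concentration-response up to 50 uM, loss of signal versus DMSO.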

Experiment [14] relates to rat Monoamine Oxidase, MAO-A, Peripheral (MAOAP), gene 29253. Description: NVS_ENZ_rMAOAP: NovaScreen (NVS) Enzymatic Assay for rat Monoamine Oxidase, MAO-A, Peripheral (MAOAP) (AID 2283237). An outline of the steps: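 Rat liver mitochondrial membranes served as the MAO-A source, with enzyme activity measured by radiometric scintillation counting 1.17 hours after dosing. Loss of signal was fitted against DMSO; primary screen used 25 uM in duplicate, follow-up used concentration series.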

Experiment [15] has as its target rat Monoamine Oxidase, MAO-B, Central (MAOBC), Maob (gene 25750) (UniProt P19643). Description: NVS_ENZ_rMAOBC: NovaScreen (NVS) Enzymatic Assay for rat Monoamine Oxidase, MAO-B, Central (MAOBC) (AID 2283238). An outline of the steps:
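MAO-B activity in rat brain tissue preparation, cell-free, measured radiometrically by scintillation counting 1.17 h after dosing. Screened in duplicate at 25 uM; actives then in concentration-response up to 50 uM. Loss of signal versus DMSO scored.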

The target of experiment [16] is human Vascular Endothelial Growth Factor Receptor 1 (VEGFR1), FLT1 (gene 2321) (UniProt P17948). As to the kind of experiment: NVS_ENZ_hVEGFR1: NovaScreen (NVS) Enzymatic Assay for human Vascular Endothelial Growth Factor Receptor 1 (VEGFR1) (AID 2283226). An outline of the steps:
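Cell-free assay of recombinant human VEGFR1 kinase with substrate, measured 1 h after dosing; fluorescence with electrophoretic mobility-shift separation of substrate and product, referenced to DMSO; primary screen at 25 uM in duplicate, actives then run in concentration series.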

Sequence of human Raf-1 Proto-Oncogene, serine/threonine Kinase (RAF1), RAF1 (gene 5894) (P04049 whole entry, looked up): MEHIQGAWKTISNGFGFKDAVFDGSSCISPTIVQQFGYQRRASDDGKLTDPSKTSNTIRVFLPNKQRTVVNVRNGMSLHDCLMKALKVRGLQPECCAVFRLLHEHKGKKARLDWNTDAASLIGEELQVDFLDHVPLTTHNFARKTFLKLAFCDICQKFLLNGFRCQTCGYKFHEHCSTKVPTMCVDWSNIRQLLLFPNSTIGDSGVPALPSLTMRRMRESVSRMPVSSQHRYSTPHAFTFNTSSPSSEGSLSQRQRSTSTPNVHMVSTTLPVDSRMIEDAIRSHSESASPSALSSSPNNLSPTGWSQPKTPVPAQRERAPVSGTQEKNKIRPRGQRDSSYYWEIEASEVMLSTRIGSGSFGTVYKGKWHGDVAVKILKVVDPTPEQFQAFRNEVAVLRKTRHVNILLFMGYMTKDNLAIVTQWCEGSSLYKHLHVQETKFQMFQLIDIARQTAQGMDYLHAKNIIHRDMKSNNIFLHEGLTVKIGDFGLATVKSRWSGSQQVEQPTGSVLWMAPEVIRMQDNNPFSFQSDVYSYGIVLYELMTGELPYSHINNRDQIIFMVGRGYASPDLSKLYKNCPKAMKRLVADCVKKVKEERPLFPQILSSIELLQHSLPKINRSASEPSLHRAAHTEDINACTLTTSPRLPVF
Sequence of human Protein Tyrosine Phosphatase Receptor Type F (PTPRF), PTPRF (gene 5792) (P10586 whole entry, looked up): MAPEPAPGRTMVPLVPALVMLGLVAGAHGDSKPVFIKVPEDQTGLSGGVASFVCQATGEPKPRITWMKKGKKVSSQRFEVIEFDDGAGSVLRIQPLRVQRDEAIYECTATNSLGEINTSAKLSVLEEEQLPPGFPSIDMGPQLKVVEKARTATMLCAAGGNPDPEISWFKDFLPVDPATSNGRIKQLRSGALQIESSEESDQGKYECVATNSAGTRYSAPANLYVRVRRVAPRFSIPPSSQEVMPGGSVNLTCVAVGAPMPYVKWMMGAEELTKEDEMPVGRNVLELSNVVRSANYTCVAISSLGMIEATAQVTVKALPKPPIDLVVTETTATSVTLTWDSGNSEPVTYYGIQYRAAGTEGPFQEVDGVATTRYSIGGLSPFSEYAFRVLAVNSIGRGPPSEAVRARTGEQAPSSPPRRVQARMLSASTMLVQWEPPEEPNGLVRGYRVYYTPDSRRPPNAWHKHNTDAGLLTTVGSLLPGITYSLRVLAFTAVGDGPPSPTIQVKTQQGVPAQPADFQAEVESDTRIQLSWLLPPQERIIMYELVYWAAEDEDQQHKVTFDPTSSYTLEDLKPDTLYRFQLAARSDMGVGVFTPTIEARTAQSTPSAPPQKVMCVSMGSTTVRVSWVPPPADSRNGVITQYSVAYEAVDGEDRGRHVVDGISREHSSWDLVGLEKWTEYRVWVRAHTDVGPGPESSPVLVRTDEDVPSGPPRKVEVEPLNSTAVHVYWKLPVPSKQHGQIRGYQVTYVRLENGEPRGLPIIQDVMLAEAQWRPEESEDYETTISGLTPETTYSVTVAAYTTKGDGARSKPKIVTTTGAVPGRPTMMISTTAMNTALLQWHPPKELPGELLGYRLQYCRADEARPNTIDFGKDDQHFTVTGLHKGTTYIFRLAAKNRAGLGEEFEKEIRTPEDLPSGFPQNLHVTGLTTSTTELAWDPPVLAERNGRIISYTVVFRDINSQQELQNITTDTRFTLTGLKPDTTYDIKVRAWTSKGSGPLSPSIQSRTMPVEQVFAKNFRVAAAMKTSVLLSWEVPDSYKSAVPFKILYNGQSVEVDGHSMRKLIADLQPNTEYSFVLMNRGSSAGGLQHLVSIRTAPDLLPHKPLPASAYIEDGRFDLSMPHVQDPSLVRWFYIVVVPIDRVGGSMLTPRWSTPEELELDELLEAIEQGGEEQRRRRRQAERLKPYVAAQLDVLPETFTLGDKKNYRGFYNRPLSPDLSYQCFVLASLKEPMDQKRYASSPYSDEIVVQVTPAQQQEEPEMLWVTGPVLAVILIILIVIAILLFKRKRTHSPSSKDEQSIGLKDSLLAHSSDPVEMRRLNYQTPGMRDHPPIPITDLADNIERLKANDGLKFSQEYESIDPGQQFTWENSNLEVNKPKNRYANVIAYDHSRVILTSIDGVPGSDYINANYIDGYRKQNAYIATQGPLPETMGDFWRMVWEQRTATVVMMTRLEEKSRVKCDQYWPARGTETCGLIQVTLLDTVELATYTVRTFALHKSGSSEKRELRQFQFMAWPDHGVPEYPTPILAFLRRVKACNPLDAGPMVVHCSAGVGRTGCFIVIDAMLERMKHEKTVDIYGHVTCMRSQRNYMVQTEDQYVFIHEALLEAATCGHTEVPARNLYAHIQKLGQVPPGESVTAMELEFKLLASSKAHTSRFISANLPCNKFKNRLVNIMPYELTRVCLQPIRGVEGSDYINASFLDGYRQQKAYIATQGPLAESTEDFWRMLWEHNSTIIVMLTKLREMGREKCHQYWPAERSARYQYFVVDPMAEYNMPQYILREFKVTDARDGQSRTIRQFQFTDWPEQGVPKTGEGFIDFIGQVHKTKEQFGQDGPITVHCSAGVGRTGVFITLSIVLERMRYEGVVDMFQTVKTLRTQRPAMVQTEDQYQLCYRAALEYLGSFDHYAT
Sequence of rat Adenylate Cyclase, Forskolin Stimulated, Adcy5 (gene 64532) (Q04400 whole entry, looked up): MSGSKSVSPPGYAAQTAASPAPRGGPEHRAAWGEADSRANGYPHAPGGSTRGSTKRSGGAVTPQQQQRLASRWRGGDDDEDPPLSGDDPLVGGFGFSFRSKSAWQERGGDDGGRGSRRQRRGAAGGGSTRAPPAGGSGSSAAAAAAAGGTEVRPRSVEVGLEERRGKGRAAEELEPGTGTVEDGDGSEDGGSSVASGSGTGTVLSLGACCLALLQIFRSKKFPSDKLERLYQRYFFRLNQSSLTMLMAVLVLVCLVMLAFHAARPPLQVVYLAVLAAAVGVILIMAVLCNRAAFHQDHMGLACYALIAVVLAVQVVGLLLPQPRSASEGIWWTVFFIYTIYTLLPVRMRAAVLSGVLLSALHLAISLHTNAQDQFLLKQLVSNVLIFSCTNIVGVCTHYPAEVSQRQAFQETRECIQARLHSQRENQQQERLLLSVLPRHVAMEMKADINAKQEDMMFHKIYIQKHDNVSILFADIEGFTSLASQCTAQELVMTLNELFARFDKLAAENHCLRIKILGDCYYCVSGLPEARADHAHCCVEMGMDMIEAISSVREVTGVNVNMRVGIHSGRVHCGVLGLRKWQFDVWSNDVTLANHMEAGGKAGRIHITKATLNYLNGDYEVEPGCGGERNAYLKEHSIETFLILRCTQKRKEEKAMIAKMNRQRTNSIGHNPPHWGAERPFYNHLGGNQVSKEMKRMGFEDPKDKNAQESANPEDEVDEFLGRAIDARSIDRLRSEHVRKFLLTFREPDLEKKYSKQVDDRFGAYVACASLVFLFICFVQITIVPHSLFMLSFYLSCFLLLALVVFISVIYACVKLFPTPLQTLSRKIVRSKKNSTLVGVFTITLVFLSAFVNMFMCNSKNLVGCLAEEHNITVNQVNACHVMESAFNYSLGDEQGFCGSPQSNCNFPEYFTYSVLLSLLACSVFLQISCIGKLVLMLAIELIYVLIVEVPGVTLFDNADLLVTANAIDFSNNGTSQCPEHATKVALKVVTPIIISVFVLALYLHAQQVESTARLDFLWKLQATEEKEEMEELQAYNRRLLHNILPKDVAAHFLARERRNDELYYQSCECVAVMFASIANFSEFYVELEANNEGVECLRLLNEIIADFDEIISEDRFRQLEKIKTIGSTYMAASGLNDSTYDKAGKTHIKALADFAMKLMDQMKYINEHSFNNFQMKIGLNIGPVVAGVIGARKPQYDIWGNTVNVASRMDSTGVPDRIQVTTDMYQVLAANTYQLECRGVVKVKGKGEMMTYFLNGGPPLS
Sequence of human Tropomyosin Receptor Kinase A (TRKA), NTRK1 (gene 4914) (P04629 whole entry, looked up): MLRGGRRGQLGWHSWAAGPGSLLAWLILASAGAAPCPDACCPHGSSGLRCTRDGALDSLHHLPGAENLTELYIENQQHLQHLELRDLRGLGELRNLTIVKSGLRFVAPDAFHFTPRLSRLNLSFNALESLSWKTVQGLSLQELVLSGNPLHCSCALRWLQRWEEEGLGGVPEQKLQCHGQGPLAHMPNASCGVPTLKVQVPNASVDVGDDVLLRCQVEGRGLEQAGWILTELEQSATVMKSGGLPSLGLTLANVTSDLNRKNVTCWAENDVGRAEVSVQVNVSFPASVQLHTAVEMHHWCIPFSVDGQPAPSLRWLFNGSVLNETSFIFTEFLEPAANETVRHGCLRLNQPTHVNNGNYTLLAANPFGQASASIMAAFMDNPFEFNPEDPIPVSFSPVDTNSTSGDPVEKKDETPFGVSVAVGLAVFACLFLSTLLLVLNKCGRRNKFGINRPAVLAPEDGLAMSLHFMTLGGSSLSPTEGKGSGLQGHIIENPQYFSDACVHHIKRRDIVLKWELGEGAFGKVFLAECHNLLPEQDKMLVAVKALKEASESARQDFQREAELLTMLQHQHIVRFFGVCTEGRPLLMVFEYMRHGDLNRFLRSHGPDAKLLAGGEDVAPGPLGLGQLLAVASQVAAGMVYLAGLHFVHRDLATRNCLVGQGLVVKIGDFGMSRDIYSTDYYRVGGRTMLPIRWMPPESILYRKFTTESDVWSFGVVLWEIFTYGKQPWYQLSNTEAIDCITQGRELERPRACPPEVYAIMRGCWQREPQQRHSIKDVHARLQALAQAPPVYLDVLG
Sequence of human Sirtuin 3 (SIRT3), SIRT3 (gene 23410) (Q9NTG7 whole entry, looked up): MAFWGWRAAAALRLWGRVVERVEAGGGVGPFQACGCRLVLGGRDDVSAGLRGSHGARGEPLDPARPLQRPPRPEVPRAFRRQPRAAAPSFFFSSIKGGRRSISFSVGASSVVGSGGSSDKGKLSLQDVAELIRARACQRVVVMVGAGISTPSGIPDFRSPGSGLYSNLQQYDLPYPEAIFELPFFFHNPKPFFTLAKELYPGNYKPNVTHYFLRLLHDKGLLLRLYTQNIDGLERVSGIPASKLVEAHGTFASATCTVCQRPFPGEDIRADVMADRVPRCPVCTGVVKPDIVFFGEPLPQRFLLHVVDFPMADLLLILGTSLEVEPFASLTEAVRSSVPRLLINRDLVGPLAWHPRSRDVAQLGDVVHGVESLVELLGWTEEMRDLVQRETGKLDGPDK

Regarding `CC(C)(C)C(=O)C(Oc1ccc(Cl)cc1)n1cncn1` (stereo not drawn), the molecule was classed as inactive in [1].

As for `CCCC(=NOCC)C1=C(O)CC(CC(C)SCC)CC1=O` (stereo not drawn), the call in experiment [2], in experiment [3] and in experiment [4] was inactive.

For the molecule `Clc1nc(Cl)nc(Nc2ccccc2Cl)n1`, the molecule was called inactive in [5] and in experiment [7]. In addition, in [6], the AC50 was 7.05 µM (active).

Turning to `CCCCOCN(C(=O)CCl)c1c(CC)cccc1CC`, in experiment [8], the molecule was called inactive.

Take `CCOC(=O)C(C)OC(=O)c1cc(Oc2ccc(C(F)(F)F)cc2Cl)ccc1[N+](=O)[O-]` (stereo not drawn): the outcome in experiment [8] and in [4] was inactive.

Take `CN=C=S`: the call in experiment [2], in experiment [4], in [9] and in experiment [10] was inactive.

On to `O=C1C2CC=CCC2C(=O)N1SC(Cl)(Cl)Cl` (stereo not drawn), for which the outcome in [3], in experiment [12] and in [13] was inactive. The results for the AC50 in [11], in experiment [9] and in experiment [5] were 13 µM (active), 13.3 µM (active) and 39.5 µM (active), respectively.

`CCOc1nc(F)cc2nc(S(=O)(=O)Nc3c(Cl)cccc3Cl)nn12`: the molecule was classed as inactive in experiment [2].

For the molecule `COc1ccc(-c2ccccc2)cc1NNC(=O)OC(C)C`, the outcome in [4] and in [10] was inactive. The AC50 in experiment [14] is 0.31 µM (active); in experiment [15], 0.0452 µM (active).

In the case of `CC(C)Nc1nc(Cl)nc(NC(C)C)n1`, in [6], the molecule was classed as inactive.

For the molecule `C=CCOC(=O)C(C)(C)OC(=O)c1cc(-n2c(=O)cc(C(F)(F)F)n(C)c2=O)ccc1Cl`, the result in experiment [16] was inactive.

Take `CO/N=C(/C1=NOCCO1)c1ccccc1Oc1ncnc(Oc2ccccc2Cl)c1F`: the molecule was called inactive in experiment [12].
